Results: PubChem BioAssay (NCI)
This is part of a sample that, as a whole, favours compounds with a hit. Of some 83,000 tested, about 20% had one in any assay.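 Note: values are percent growth. 100 is the growth of untreated cells, values between 100 and 0 indicate rising inhibition; between -100 and 0 indicates cell death.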 A number with no mark means an inactive call. The source made the active and inactive calls. How the source made its calls: active means growth percent below 10; inactive means the rest.

These compounds were tested on HL-60(TB) leukemia (assay: NCI-60 one-dose screen, 48 h (100 = growth as untreated, 0 = no growth, -100 = all killed)). Details: 10 µM unless noted.

Row | Compound | growth
1 | O=C(c1ccccc1)C(Nc1ccccc1)c1ccccc1 (configuration not stated) | 84%
2 | COc1ccc(C2NN=C3c4ccccc4CCC32)cc1 (configuration not stated) | 40.7%
3 | Cc1ccc(-c2cnc3sc(C(=O)NCCc4ccccc4)c(C)n23)cc1 | 97.9%
4 | O=C(Nc1nc(-c2ccc(Cl)cc2)cs1)c1cc(-c2ccc(Br)cc2)nc2ccc(Cl)cc12 | -24.7% (active)
5 | O=C(NNC(=O)c1cccc(Cl)c1)c1ccccc1 | 94.3%
6 | Cc1nc2cc(Nc3nc(NCCN)nc(Nc4ccc(F)cc4)n3)ccc2n1Cc1ccccc1 | -21.5% (active)
7 | CNC(=O)c1cc(Oc2ccc3c(c2)sc2nc(-c4ccc(Cl)cc4)cn23)ccn1 | 88.4%
8 | C=C(C)[C@@H]1CC[C@]2(CO)CC[C@]3(C)[C@H](CC[C@@H]4[C@@](C)(CCCN)[C@H](C(=C)C)CC[C@]43C)[C@@H]12 | -54.7% (active)
9 | C1CCC(C(CC2CCCCN2)C2CCCCC2)CC1 (configuration not stated) | 11.1%
10 | COc1ccc2[nH]c(=O)c(CNc3ccc(Nc4nccc(-c5ccc(Cl)cc5)n4)cc3)cc2c1 | 78.2%
11 | COc1ccc(Cl)cc1Nc1nc(C(F)(F)F)ccc1C(=O)N/N=C/c1ccc([N+](=O)[O-])cc1 | -10.8% (active)
12 | O=C(Nc1nc2c(C(F)(F)F)cccc2s1)c1cc(Cl)ccc1O | -38.8% (active)
13 | CCOC(=O)N1CCN(S(=O)(=O)c2oc(-c3ccc(Cl)cc3)nc2C#N)CC1 | 56.4%
14 | CCCCn1c(-c2ccc(C(=O)O/N=C(\N)c3ccc(OC)cc3)cc2)nc(-c2ccccc2)c1-c1ccccc1 | -62.5% (active)
15 | CCN(CC)CCOC(=O)C(c1ccccc1)(c1ccccc1)C(C)C | 91.8%
16 | Cn1ccc(=O)nc1 | 105%
17 | CC(=O)/C(=C/c1ccc([N+](=O)[O-])cc1)C(=O)c1ccccc1 | 41.9%
18 | N#Cc1c(N)nc2c(c1N)C(c1ccc(Cl)cc1)C1=C(CCCC1=O)N2c1sc2c(c1C#N)CCCC2 (configuration not stated) | 89.2%
19 | CN(C)c1ccc(/C=C/C(=O)c2ccc(Nc3nc(Nc4ccc(F)cc4)nc(Nc4ccc(Cl)cc4)n3)cc2)cc1 | -70.5% (active)

Row | Compound | growth
20 | Cc1ccc(C2CCCCC2)cc1Br | 97%
21 | Cc1ccc(C(c2c(O)c3cc(Br)ccc3[nH]c2=O)c2c(O)c3cc(Br)ccc3[nH]c2=O)cc1 | 92.2%
22 | CCCc1cc2c(cc1CN(Cc1cc3c(cc1CCC)OCO3)C(=N)OCC)OCO2 | 105%
23 | CC(C)(C)c1ccc(C(=O)Nc2sc3c(c2C#N)CCC(=O)C3)cc1 | -1.94% (active)
24 | CCCCC[C@H](O)C/C=C1/C(=O)C=C[C@@H]1C/C=C\CCCC(=O)OC | 25.1%
25 | CCN(CC)CCCC(C)NCc1ccccc1 (configuration not stated) | 105%
26 | O=C(N/N=C\c1cccc([N+](=O)[O-])c1)N/N=C/c1cccc([N+](=O)[O-])c1 | 107%
27 | CCOc1ccc(C(=O)O)cc1 | 103%
28 | NCCCCCCNc1cc(-c2cccc(OC(F)(F)F)c2)nc2ccc(N3CCCC3)cc12 | -60.2% (active)
29 | CCN(CC)P(=O)(N(CC)CC)N(CCCSC/C=C(\C)CC/C=C(\C)CCC=C(C)C)CCCN1CCN(C)CC1 | 83.3%
30 | COc1ccc(C(=O)OC2C(OC3C(O)COC(O[C@H]4C[C@H]5[C@@H]6CC=C7C[C@@H](O)CC[C@]7(C)[C@H]6CC[C@]5(C)[C@H]4[C@H](C)C(=O)CCC(C)C)C3OC(C)=O)OCC(O)C2O)cc1 (some centres not stated) | -40.7% (active)
31 | COc1cc(-c2nn(-c3ccc(NC(=O)Nc4cc(C(F)(F)F)cc(C(F)(F)F)c4)cc3)cc2-c2ccncc2)ccc1Cl | 4.78% (active)
32 | Cc1cccc2c(=O)c3c(sc12)c(NCCN)nc1ccccc13 | -62.7% (active)
33 | O=S(=O)(NCCCNc1nccc(-c2c(-c3ccc(F)c(O)c3)nc3sccn23)n1)c1ccc(F)cc1 | -54.8% (active)
34 | Nc1nc(Cl)cc(=O)n1Cc1ccccc1 | 100%
35 | Nc1nc(Nc2ccc([N+](=O)[O-])cc2O)nc(C(Cl)(Cl)Cl)n1 | 6.38% (active)
36 | Fc1ccc(C2CC(c3cccc(Nc4ccncc4)c3)=NN2c2cc(Cl)cc(Cl)c2)cc1 (configuration not stated) | -13.2% (active)
37 | COc1ccc2c(c1)C(=O)/C(=C/c1cccc(OCC(=O)Nc3nc4c(s3)CCCC4)c1)O2 | -70.8% (active)
